# Records with an inconclusive call do not appear. Unmarked numbers belong to inactive results. The source made the active and inactive calls. Calls follow the shape of the dose curve; as a rule, active = well fitted curve in the direction sought with a large enough effect in the repeat runs; inconclusive = weak or mixed curves; inactive = no such curve, though single readings can be large; an effect the other way counts as inactive or inconclusive. Non-standard residues stand in square brackets, D forms with d. Residues, ends and D or L forms follow the SMILES beside them. *: point of attachment. Sta = CC(C)C[C@H](N)[C@@H](O)CC(=O)O; Isovaleryl = CC(C)CC(=O)*
# Assay: A CellTox Green Cytotoxicity Assay to monitor cytotoxicity in HepG2 cells - 8 hour (AID 1224890); also: nearly all actives have a fitted effect of over 45% in size; also: potency is read from the fitted curve at half-maximal effect
# Conditions: CellTox Green fluorescence; series mostly up to 76.8 µM; cytotoxicity increase: at the top concentration
# Procedure, shortened: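 Cytotoxicity was tracked as dead-cell DNA fluorescence in HepG2 cells treated with test compounds at 37 C; each time-point value comes from one kinetic series spanning 0, 8, 16, 24, 32 and 40 h.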
# % is scaled to controls: 0 for no effect and ±100 for the full control effect.
SMILES,cytotoxicity increase,Potency
CC(C)(C)C(=O)NCCCC(=O)O,-13.7% [at 35.3 µM],–
C=CCCCCCCCCCCCCCC,8.14% [at 15.8 µM],–
Clc1ccc2c(c1)Nc1ccccc1S2,-2.27% [at 35.3 µM],–
Cc1ccc2cccnc2c1,3.8%,–
Cc1ccc(OC(=O)CC(C)C)cc1,26.1%,–
CC(=O)c1c(C)cc(C(C)(C)C)cc1C,–,43.6 µM (active)

# Assay: qHTS assay to identify small molecule antagonists of the estrogen receptor alpha (ER-alpha) signaling pathway using the BG1 cell line in the presence of 0.1 nM 17-beta-estradiol - cell viability counter screen (AID 1259241); also: nearly all actives have a fitted effect of over 40% in size
# Conditions: VM7Luc4E2 (BG1) viability, CellTiter-Fluor protease, 22 h, 0.1 nM estradiol agonist added; series mostly up to 92.4 µM; activity change, negative = cytotoxicity: at the top concentration
# Procedure, shortened: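 VM7Luc4E2, 4,000 cells/well, phenol red-free medium + 10% charcoal-stripped FBS; 24 hr plating; cpd + 0.1 nM E2 final, 22 hr 37C/5% CO2; CellTiter-Fluor 30 min, fluorescence.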
row,SMILES,"activity change, negative = cytotoxicity"
1,CCCCCCC(=O)c1ccccc1,-8.62%
2,CCCCCCCCCCCCCC(=O)OCC,1.56%
3,CC(O)C(CO)C(C)O (centres undefined),-0.1%
4,O=C(O)/C=C(\CC(=O)O)C(=O)O,-0.377% [at 42.5 µM]
5,CC(=O)Nc1ccc(S(=O)(=O)Nc2cc(C)on2)cc1,-0.541% [at 42.5 µM]
6,C[C@@H](CN1CC(=O)NC(=O)C1)N1CC(=O)NC(=O)C1,2.97% [at 42.5 µM]
7,CCN(CC)CC,-7.24%
8,CCCCCCCCOCCC#N,0.677%
9,CC/C=C/CCCCCCCCCCOC(C)=O,4.3%
10,CC/C=C\CCOC(=O)c1ccccc1,-8.02%
11,COC(=O)c1ccc(C(=O)O)cc1,-4.5%
12,CCCCOCCCC,17.7%
13,CC(C)(C)c1ccc(N)cc1,4.68%
14,O=C(O)Cc1c(Cl)ccc(Cl)c1Cl,-1.4%
15,C=C(C)C(=O)OCCOC1CC2CC1C1C=CCC21 (centres undefined),-19.9%
16,CCCCCCCC(=O)N(C)C,-3.47%
17,COC(=O)/C=C(\C)CCC=C(C)C,-0.309%
18,Clc1cc(Cl)c(Cl)c(Cl)c1Cl,0.822%
19,CCCc1ncc(C(=O)O)s1,1.52% [at 42.5 µM]
20,Cc1cc(C)c(N)c(Cl)c1,2.5%
21,CC(C)C(=O)Nc1cccc(C2CN3CCSC3=N2)c1 (centres undefined),0.186% [at 42.5 µM]
22,COc1cc(C(=O)NC2CCCNC2)cc(OC)c1OC (centres undefined),1.2% [at 42.5 µM]
23,CCCC(=O)C(CC)Sc1ccoc1C (centres undefined),7.19%
24,CC(C)(C)C(=O)NCCCC(=O)O,1.23% [at 42.5 µM]
25,C=CCCCCCCCCCCCCCC,0.733% [at 19 µM]
26,Clc1ccc2c(c1)Nc1ccccc1S2,-3.69% [at 42.5 µM]
27,Cc1ccc2cccnc2c1,11.2%
28,CC(=O)c1c(C)cc(C(C)(C)C)cc1C,-8.41%

# Assay: qHTS assay to identify small molecule antagonists of the androgen receptor (AR) signaling pathway using the MDA cell line in the presence of 0.5 nM R1881 - cell viability counter screen (AID 1259242); also: nearly all actives have a fitted effect of over 45% in size
# Conditions: MDA-kb2 viability, CellTiter-Fluor protease fluorescence, 16 h; series mostly up to 92.4 µM; viability change, negative = cytotoxic: at the top concentration
# Procedure, shortened: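 Cells seeded at 3,000/well and allowed 5 hr at 37C, 0% CO2 before compound transfer and R1881 (0.5 nM final) addition; 16 hr later, live-cell protease fluorescence indicated cytotoxicity.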
row,SMILES,"viability change, negative = cytotoxic"
1,CC(C)CC(=O)N[C@H](C(=O)N[C@H](C(=O)N[C@@H](CC(C)C)[C@@H](O)CC(=O)N[C@@H](C)C(=O)N[C@@H](CC(C)C)[C@@H](O)CC(=O)O)C(C)C)C(C)C (Isovaleryl-VV[Sta]A[Sta]-OH),7.57% [at 42.5 µM]
2,CNC(=O)c1c(I)c(NC(C)=O)c(I)c(C(=O)O)c1I,0.262% [at 42.5 µM]
3,CCCCCCCCCCCCCC(=O)OCC,-3.13%
4,C=CCN(CC=C)CC=C,-0.42%
5,O=C(O)CCC(=O)Nc1ccc(S(=O)(=O)Nc2nccs2)cc1,-0.626% [at 42.5 µM]
6,CC(O)C(CO)C(C)O (centres undefined),-2.74%
7,O=C(O)/C=C(\CC(=O)O)C(=O)O,1.18% [at 42.5 µM]
8,CC(=O)Nc1ccc(S(=O)(=O)Nc2cc(C)on2)cc1,3.06% [at 42.5 µM]
9,C[C@@H](CN1CC(=O)NC(=O)C1)N1CC(=O)NC(=O)C1,0.209% [at 42.5 µM]
10,CCN(CC)CC,-1.51%
11,CCCCCCCCOCCC#N,1.22%
12,CC/C=C/CCCCCCCCCCOC(C)=O,3.11%
13,CC/C=C\CCOC(=O)c1ccccc1,7.4%
14,COC(=O)c1ccc(C(=O)O)cc1,-0.936%
15,COC(=O)C(c1ccccc1Cl)N1CCc2sccc2C1 (centres undefined),2.52% [at 42.5 µM]
16,Cc1ccc2ccccc2n1,-0.381%
17,CC(C)(C)c1ccc(N)cc1,0.928%
18,Cc1ccccc1OCC(=O)O,3.89%

row,SMILES,"viability change, negative = cytotoxic"
1,O=C(O)Cc1c(Cl)ccc(Cl)c1Cl,0.918%
2,C=C(C)C(=O)OCCOC1CC2CC1C1C=CCC21 (centres undefined),1.02%
3,CCCCCCCC(=O)N(C)C,2.85%
4,COC(=O)/C=C(\C)CCC=C(C)C,-3.67%
5,Clc1cc(Cl)c(Cl)c(Cl)c1Cl,-2.29%
6,CCCc1ncc(C(=O)O)s1,5.18% [at 42.5 µM]
7,Cc1cc(C)c(N)c(Cl)c1,-0.705%
8,CC(C)C(=O)Nc1cccc(C2CN3CCSC3=N2)c1 (centres undefined),0.594% [at 42.5 µM]
9,COc1cc(C(=O)NC2CCCNC2)cc(OC)c1OC (centres undefined),-1.04% [at 42.5 µM]
10,CCO/C=C1\N=C(c2ccccc2)OC1=O,0.253%
11,CCCC(=O)C(CC)Sc1ccoc1C (centres undefined),1.85%
12,CC(C)(C)C(=O)NCCCC(=O)O,-1.89% [at 42.5 µM]
13,C=CCCCCCCCCCCCCCC,1.94% [at 19 µM]
14,Clc1ccc2c(c1)Nc1ccccc1S2,-0.797% [at 42.5 µM]
15,Cc1ccc2cccnc2c1,0.959%
16,Cc1ccc(OC(=O)CC(C)C)cc1,0.211%
17,CC(=O)c1c(C)cc(C(C)(C)C)cc1C,-0.338%

# Reference: PubChem BioAssay (Tox21)
